# Measurements as given in PubChem BioAssay (NCATS).
# Results filed as inconclusive are left out. A number with no mark means an inactive call. Activity calls are given as the source filed them. Calls come from the whole dose curve; as a rule, active = well fitted curve in the direction sought with a large enough effect; inconclusive = small, poorly fitted or top-dose-only effect, or another doubt; inactive = no such curve, though single readings can be large or run the other way.
# Test: Cytometric Cell-Based qHTS for Inhibitors of the mTORC1 Signaling Pathway in MEF (Tsc2-/-, p53-/-) Cells (AID 2660);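 note: Tsc2 and p53 null MEFs carrying empty vector with compound for 24 h; percent of cells above a phospho-rpS6 to PI ratio cutoff in each well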
# Details: mTORC1 pathway cytometry; series mostly up to 38.3 µM; activity change, negative = inhibition: at the top concentration
# Text: NIH Molecular Libraries Probe Production Centers Network [MLPCN]
# NIH Chemical Genomics Center [NCGC]
# Assay Submitter (PI): Blenis, John; Hoffman, Greg; Harvard University
# NCGC Assay Overview: The mammalian target of rapamycin (mTOR) is an intracellular serine/threonine kinase Aberrant regulation of mTOR signaling plays a causative role in a number of human diseases, including cancer, benign tumors such as lymphangioleiomyomatosis (LAM) and Tuberous Sclerosis Complex (TSC), and metabolic diseases such as diabetes and obesity. This project aims to identify inhibitors of ribosomal protein S6 (rpS6) phosphorylation. The phosphorylation of rpS6 is a key event downstream of mTOR activation. The assay uses a phospho-specific antibody of phospho-rpS6 to detect inhibitors of mTOR activation. Mutations in the Tsc1 and Tsc2 genes are the underlying genetic lesions responsible for TSC, causing constitutive activation of the mTORC1 pathway and leading to profound effects on cell metabolism. Aberrant metabolism in cancer has recently received significant attention as a target to develop therapeutic agents in the treatment of cancer.1 As Tsc2-/- cells have lost the ability to respond to energy and growth factor deprivation, these cells are unable to properly down regulate cellular biosynthetic processes in response to metabolic stress, and are thus extremely sensitive to glucose deprivation-induced death.2 A central goal of this project is to explore the unique cell survival and metabolic properties of cells with Tsc1 or Tsc2 by screening for compounds that selectively target the Tsc2-/- MEFs by screening both Tsc2-/- and WT MEF cell lines. We hope to better understand these aspects of TSC physiology in order to exploit them for therapeutic benefit.
# NCGC Acumen Assay Protocol Summary:
# For quantitative high throughput analysis of mTORC1 signaling, we developed a cell-based assay for immuno-fluorescence based detection of rpS6 phosphorylation on the Acumen Explorer that will be used a platform for the primary small molecule screen. Mouse embryonic fibroblasts (MEFs) are cultured in 1536-well plates using DMEM + 10% FBS. Twenty-four hrs after plating, test compounds (solubilized in DMSO) are delivered and incubated with the cells for 24 hrs at 37 degree Celsius. Following the incubation, media with compound is aspirated and the cells are fixed in 4% paraformaldehyde (PFA) containing PBS + 0.2% TX-100. Next, PFA is aspirated, cells are washed two times with PBS plus 0.2% TX-100 and the cells are blocked for 1 hr at room temperature (blocking buffer: LiCOR Blocking Buffer plus 0.2% TX-100). This is followed by aspiration and staining with Alexa-488 conjugated-phospho-rpS6 Ser235/236 antibody for 2 hours at room temperature (Cell Signaling Technology # 4803, 1:50 dilution in blocking buffer). Cells are washed two times with PBS plus 0.2% TX-100, and stained with 10 uM propidium iodide (PI) for 20-25 minutes for cell number measurement (1:500 dilution of Hoescht staining is also added for IN Cell imaging). The plates are scanned on the Acumen Explorer laser scanning instrument (TTP Labtech) using the 488nm laser for simultaneous excitation of the Alexa-488 and PI. The fluorescence emission from the Alexa-488 conjugated rpS6 phospho-235/236 antibody staining is selected using a […] band pass filter. Fluorescence emission from the PI stain is selected using a 575-640 nm band pass filter. The normalized phospho-S6 staining is calculated as the ratio of the integrated Alexa 488 intensity divided by the integrated PI intensity for the single concentration rapamycin control (7.5 nM) and DMSO columns. […] Inhibition of the pathway is defined based on the normalized phospho-S6 intensity in rapamycin treated cells. […]
Structure (SMILES),"activity change, negative = inhibition [%]",outcome
CN1CCc2cccc3c2C1Cc1ccc(O)c(O)c1-3 (stereo not given),2.72,–
CN(C)CCCO[C@@H]1[C@H]2OC(C)(C)O[C@H]2O[C@@H]1[C@H](O)CO,-7.18,–
OC[C@H]1O[C@@H](n2cnc3c(NC4CCCCC4)ncnc32)[C@H](O)[C@@H]1O,1.56,–
C[N+]1(C)C2CC(OC(=O)[C@H](CO)c3ccccc3)CC1C1OC12 (stereo not given in full),–,inactive
CN1C2CC(OC(=O)[C@H](CO)c3ccccc3)CC1C1OC12 (stereo not given in full),-2.32,–
CCCn1c(=O)c2[nH]c(-c3ccc(OCC(=O)NCCN)cc3)nc2n(CCC)c1=O,-8.5,–
CO/N=C(\C(=O)N[C@@H]1C(=O)N2C(C(=O)O)=C(COC(C)=O)CS[C@H]12)c1csc(N)n1,2.4,–
Fc1cccc(/C=N/N=C/c2cccc(F)c2)c1,4.34,–
COc1ccccc1CNCCCCCCNCCCCCCCCNCCCCCCNCc1ccccc1OC,-1.93,–
CN(C)c1nc2c(Br)c(Br)c(Br)c(Br)c2[nH]1,5.54,–
Oc1cc(O)cc(/C=C/c2ccc(O)c(O)c2)c1,-5.81,–
c1cnc2c(c1)ccc1cccnc12,1.71,–
NO,-8.9,–
O=C(O)c1cc(=O)c2ccccc2[nH]1,-0.738,–
S=C(S)OC1CC2CC1C1CCCC21 (stereo not given),-1.19,–
Nc1nc(Cl)nc2c1ncn2[C@@H]1O[C@H](CO)[C@@H](O)[C@H]1O,2.55,–
NCCSSCCN,6.11,–
O=C(Nc1cccc(C(=O)Nc2ccc(S(=O)(=O)O)c3cc(S(=O)(=O)O)cc(S(=O)(=O)O)c23)c1)Nc1cccc(C(=O)Nc2ccc(S(=O)(=O)O)c3cc(S(=O)(=O)O)cc(S(=O)(=O)O)c23)c1,0.0006,–
O=c1[nH]c2cc(Cl)c(Cl)cc2[nH]c1=O,4.63,–
Cc1cc(NC2CCCCC2)nc(-n2nc(C)cc2C)n1,8.81,–

Structure (SMILES),"activity change, negative = inhibition [%]",outcome
CC(=O)SCC[N+](C)(C)C,1.74,–
Nc1ncnc2c1c(I)cn2[C@@H]1C[C@H](N)[C@@H](O)[C@H]1O,-12.9,–
CC1OC1P(=O)(O)O (stereo not given),-0.12,–
C#C[C@]1(O)CC[C@H]2[C@@H]3CCC4=Cc5oncc5CC4(C)[C@H]3CCC21C (stereo not given in full),-4.22,–
c1ccc(-c2ccccn2)nc1,-2.41,–
O=C(O)c1cc([N+](=O)[O-])ccc1NCCCc1ccccc1,0.373,–
Cn1cc(C2=C(c3ccc(Cl)cc3Cl)C(=O)NC2=O)c2ccccc21,5.97,–
OC[C@H]1O[C@@H](n2cnc3c(Nc4ccccc4)ncnc32)[C@H](O)[C@@H]1O,14.8,–
COc1cc(OC)c(/C=C2/C(=O)Nc3ccccc32)c(OC)c1,-24.5,–
O=C(c1cc(O)c(O)c([N+](=O)[O-])c1)c1ccccc1F,-8.87,–
Ic1ccc(N2CCN(Cc3c[nH]c4ncccc34)CC2)cc1,-19.3,–
CN1C2CCC1CC(OC(=O)C(O)c1ccccc1)C2 (stereo not given),0.334,–
OCC1O[C@H]([S-])[C@H](O)[C@@H](O)[C@@H]1O.[Au+] (stereo not given in full),-9.55,–
O=C(O)c1cc(=O)c2c(Cl)cc(Cl)cc2[nH]1,4.12,–
Brc1c(Br)c(Br)c2n[nH]nc2c1Br,2.63,–
O=C(O)[C@@H]1C[C@@H](C(=O)O)N1,6.54,–
OC[C@H]1O[C@@H](n2cnc3c(NC4CCCC4)ncnc32)[C@H](O)[C@@H]1O,3.65,–
CCN1/C(=C/C(C)=O)Sc2ccc(OC)cc21,-2.32,–
CSc1ccccc1N1CCN(CCCCCC(=O)NC2CCCc3ccccc32)CC1 (stereo not given),-6.07,–
CN1CC(=O)N/C1=N/C(=O)Nc1cccc(Cl)c1,-0.682,–
